Measurements: PubChem BioAssay (NCI)
About 79,000 compounds went through this panel and 15% of them were active in at least one assay; those are over-represented in the sample as a whole. No stated cut-off is given here; in the data, active means growth inhibition above about 70%; inactive means the rest. Where a SMILES comes first, the peptide text is derived from it. The star is where a group is joined. Bz = O=C(c1ccccc1)*; Bn = c1ccc(C*)cc1; βAla = NCCC(=O)O; For = O=C*

How the values were obtained:
[1] = NCI Yeast Anticancer Drug Screen. Data for the mec2-1 strain (AID 157); details: S. cerevisiae mec2-1 strain, at 50.0 µM, active compounds read high
Summary of the method: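 mec2-1 yeast strain, carrying an alteration in DNA damage repair or cell cycle control, was exposed to compounds; growth inhibition was measured relative to vehicle-treated controls.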

[2] = NCI Yeast Anticancer Drug Screen. Data for the sgs1 mgt1 strain (AID 161);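 further: 0% = growth of cultures given vehicle only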; details: S. cerevisiae sgs1 mgt1 strain, at 50.0 µM, active compounds read high
Summary of the method: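 Compounds are added to genetically altered yeast, and growth is compared with cultures given vehicle alone to give percent inhibition.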

[3] = NCI Yeast Anticancer Drug Screen. Data for the cln2 rad14 strain (AID 165);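 further: 0% = growth equal to vehicle treated cultures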; details: S. cerevisiae cln2 rad14 strain, at 50.0 µM, active compounds read high
Summary of the method: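 Yeast carrying cln2 and rad14 alterations (cell cycle control and DNA damage repair) were exposed to compounds. Growth inhibition was measured against vehicle-treated controls.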

[4] = NCI Yeast Anticancer Drug Screen. Data for the bub3 strain (AID 167); details: S. cerevisiae bub3 mutant strain, at 50.0 µM, active compounds read high
Summary of the method: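 Mutant yeast screening strain plus compound; vehicle-treated cultures serve as the 0% inhibition reference.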

[5] = NCI Yeast Anticancer Drug Screen. Data for the mlh1 rad18 strain (AID 175); details: S. cerevisiae mlh1 rad18 strain growth inhibition; at 50.0 µM; active compounds read high
Summary of the method: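 Growth inhibition of the yeast strain was measured after compound exposure and expressed relative to vehicle-treated controls. The strain carries defined defects in DNA damage repair.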

Measured: growth inhibition

CCOC(=O)C1CNCCC1=O (centres undefined)
inactive: [1] -20.9% | [2] -4.15% | [3] -1.4% | [4] -11.2% | [5] -8.95%

CC(C)(Oc1ccc(C(=O)c2ccc(Cl)cc2)cc1Cl)C(=O)N1CCN(CCO)CC1
inactive: [1] -8.65% | [2] 15.9% | [3] 12.3% | [4] 11.3% | [5] 12.9%

N#CC1(C#N)CC1(C#N)C#N
inactive: [1] 16.4% | [2] -1.75% | [3] 27.1% | [4] 12.7% | [5] 15.2%

COc1ccc(N=Nc2c(C)c(C#N)c(=S)n(C3OC(CO)C(O)C(O)C3O)c2C)cc1 (centres undefined)
inactive: [1] 14.1% | [2] 46.6% | [3] 7.9% | [4] 28.1% | [5] 21.7%

O=C(Nc1ccc(Br)cc1C(F)(F)F)C(F)(F)F
inactive: [1] -5.7% | [2] -2.15% | [3] -28.9% | [4] 1.9% | [5] -16.2%

COC(=O)C(CSCc1ccccc1)NC(=O)C(CSCc1ccccc1)NC(=O)CCNC(=O)c1ccccc1 (centres undefined) ({Bz-βAla}-Cys(Bn)-Cys(Bn)-OMe; configuration not given here)
inactive: [1] -5.05% | [2] 2.1% | [3] 30.1% | [4] -0.9% | [5] 9.05%

COc1ccc2nc(N(C)C)cc(N(C)C)c2c1
inactive: [1] 5.6% | [2] -2.4% | [3] -34.8% | [4] 4.6% | [5] -5%

O=c1c2ccccc2n2c(-c3ccccc3O)nnc2n1-c1ccccc1
inactive: [1] 14.8% | [2] 35.1% | [3] 26.2% | [4] 6.6% | [5] 18.2%

O=C1c2ccccc2-c2ccc3c4ccc5c6c(ccc(c7ccc1c2c73)c64)-c1ccccc1C5=O
inactive: [1] -5.4% | [2] 11.1% | [3] -30.4% | [4] 5.75% | [5] 18.4%

O=C1CN(CCN2CCCCC2)CC(=O)N2Cc3ccccc3CN12
inactive: [1] 2.85% | [2] 12.1% | [3] -1.55% | [4] 7.8% | [5] 14.2%

CCN(CC)CCCn1cnc2ncccc2c1=O
inactive: [1] -5.7% | [2] 8.8% | [3] 21% | [4] -9.2% | [5] -3.3%

CC1=CC2=NC(=O)C(c3ccccc3)C(=O)N2C=C1 (centres undefined)
inactive: [1] -27.4% | [2] -9.95% | [3] 12.8% | [4] 7.5% | [5] -19.8%

CC1=COC(=O)[C@@H]2[C@@H](C)CC[C@@H]12
inactive: [1] -3.65% | [2] -9.6% | [3] 10.3% | [4] 6.05% | [5] -4.2%

COC(=O)CCCCCN1C(=O)c2cccc([N+](=O)[O-])c2C1=O
inactive: [1] 7.2% | [2] 15.6% | [3] 20.9% | [4] 15.2% | [5] 20.6%

CCCSS[C@H]1NC(=O)[C@H]1NC(=O)COc1ccccc1
inactive: [1] 8.5% | [2] 1.4% | [3] 3.05% | [4] 19.1% | [5] -3.6%

N#CCc1c(F)c(F)c(F)c(F)c1F
inactive: [1] 5.75% | [2] 14.4% | [3] 3.2% | [4] 10.5% | [5] 2.6%

COc1ccc(N=C(C)C2C(=O)c3ccccc3C2=O)cc1
inactive: [1] -21.9% | [2] -10.2% | [3] 13.7% | [4] 16.6% | [5] -30.7%

CC(C)=CCC\C(C)=C/C=C/C(C)=C\C=C\C(C)=C/C=C/C=C(C)\C=C\C=C(C)/C=C/C=C(/C)CCC=C(C)C
inactive: [1] -30.8% | [2] -29% | [3] 30.9% | [4] -30.6% | [5] 20.2%

Nc1ccc2c(c1)NCC2
inactive: [1] -45.7% | [2] -17.1% | [3] 12.1% | [4] -14.9% | [5] -16.6%

CCOC(=O)c1c(O)nc2sc3ccccc3n2c1=O
inactive: [1] 12.7% | [2] 6.7% | [3] -1.75% | [4] 13.6% | [5] 41.4%

CCOC(=O)C(NC(=O)Cc1ccccc1)C1NC(C(=O)O)CS1 (centres undefined)
inactive: [1] 1.8% | [2] 3.2% | [3] -14.8% | [4] -1.05% | [5] -13.8%

CCCO[C@@H]1[C@@H](OC(C)=O)[C@@H](OC(C)=O)C(C)(C)/C=C/[C@H](C)C(=O)[C@@]2(OC(C)=O)C[C@@](C)(OC(C)=O)[C@H](OC(C)=O)[C@@H]2[C@H]2OC(=O)CC[C@@]12OC(=O)c1ccccc1
inactive: [1] -24.2% | [2] -56.5% | [3] -16.1% | [4] -48.8% | [5] -29.1%

COc1ccc(/C=C2\N=C(c3ccccc3)N(Nc3nnc(NN4C(=O)/C(=C/c5ccc(OC)cc5)N=C4c4ccccc4)c4ccccc34)C2=O)cc1
inactive: [1] -10.3% | [2] 1.65% | [3] 8.7% | [4] -21.4% | [5] 4.35%

O=C(c1ccc(F)cc1)c1c[nH]c(=O)[nH]c1=O
inactive: [1] -18.1% | [2] -7.85% | [3] -6.85% | [4] 2.6% | [5] -33.2%

CC(C)CC(F)(C(N)=O)C(N)=O
inactive: [1] -4.15% | [2] -3.4% | [3] -3.05% | [4] -5.65% | [5] -4.2%

CSCCC(NC(=O)C(Cc1ccccc1)NC=O)C(=O)O (stereo not drawn) (For-Phe-Met-OH; configuration not given here)
inactive: [1] -26.9% | [2] -10.5% | [3] 5.7% | [4] 19.4% | [5] -11.5%

NC(=O)NC(=O)c1ccco1
inactive: [1] -1.55% | [2] 28.9% | [3] 17.1% | [4] -1.3% | [5] 16%

CCc1nnc2sc(=S)[nH]n12
inactive: [1] -14.6% | [2] -15.8% | [3] -7.4% | [4] 2.45% | [5] -12.9%

CN(C)c1ccc(Cc2ccc(N(C)C)cc2)cc1
inactive: [1] -6.3% | [2] -16.9% | [3] -23.6% | [4] 10.4% | [5] 7%

COc1ccc(C2=Nc3ccccc3NC(=O)C2)cc1
inactive: [1] -20.9% | [2] -12.6% | [3] 11.4% | [4] -17.1% | [5] -19.9%

CCOc1ccc(Nc2nc(C)c(C(=O)CC(=O)C(=O)Nc3ccc(C(C)C)cc3C(C)C)s2)cc1
inactive: [1] 10.1% | [2] 5.45% | [3] -14.8% | [4] -20%

Cc1cc(CC(N)C(=O)O)ccc1O (centres undefined)
inactive: [1] 7.05% | [2] -6% | [3] -6.85% | [4] 0.5% | [5] -16.6%

CC(=O)Nc1ccc(OC2=CCN(C)CC2)cc1
inactive: [1] -16.1% | [2] 8.85% | [3] 12.7% | [4] 11.1% | [5] -64.8%

CCCCOC(=O)NCNC(=O)OCCCC
inactive: [1] -7.1% | [2] -2.1% | [3] -15% | [4] 1.6% | [5] 14.9%

CCOC(=O)/C=C\SCCC(=O)O
inactive: [1] 11.1% | [2] 15.8% | [3] 25.9% | [4] 27.1% | [5] 41.9%

COc1cc(CC(NC(=O)c2ccccc2)C(C)=O)cc(OC)c1OC (centres undefined)
inactive: [1] 9.35% | [2] -5.4% | [3] -26.2% | [4] 27.8% | [5] -4.1%

NCCCN(CCO)CCO
inactive: [1] -3.1% | [2] -27.9% | [3] -31.9% | [4] -28.5% | [5] -20.4%

CC(C)CCOC(=S)S
inactive: [1] 17.9% | [2] -22.6% | [3] -5.8% | [4] 34.2% | [5] -38.4%

CN(C)C=NCc1ccc2c(c1)OCO2
inactive: [1] -24% | [2] -13.2% | [3] 2.7% | [4] 1.5% | [5] -17%
